In PubChem BioAssay AID1159580 (chemical genetic matrix, 2015):
“And” between values parts separate entries of the source, which are not always exact repeats. Identical values can stand only once. Among all 5,500 compounds or so, about 2,000 (36%) were called active. Inconclusive results (about 18%) are left out. Cut-off read from the data, not from the text of the source: active = normalized growth mostly below about 0.91 (no sharp cut-off); inconclusive = no clear call, values can overlap the other calls; inactive = mostly above about 0.92. This is one part of the list.

Assay: chemical genetic growth profiling, strain panel (AID 1159580);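 note: tested at 20 µM; growth read once vehicle control cultures reached saturation at 30 °C; 1 = growth at the plate median or of vehicle wells; lower values mean less growth of the strain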
Conditions: growth OD

Measured: normalized growth

NC(=O)c1cccc(N)c1
inactive: S. cerevisiae deletion strains, locus YJR043C, strain POL32, stronger effect = lower value 1.01 | S. cerevisiae deletion strains, locus YJR075W, strain HOC1, stronger effect = lower value 1.01 | S. cerevisiae deletion strains, locus YKL009W, strain mrt4, stronger effect = lower value 0.996 | S. cerevisiae deletion strains, locus YKL068W, stronger effect = lower value 0.993 | S. cerevisiae deletion strains, locus YKL085W, strain MDH1 (second series), stronger effect = lower value 1 | S. cerevisiae deletion strains, locus YKL085W, strain MDH1, stronger effect = lower value 1 | S. cerevisiae deletion strains, locus YKL160W, strain elf1, stronger effect = lower value 0.984 | S. cerevisiae deletion strains, locus YKL190W, strain CNB1, stronger effect = lower value 1.02 | S. cerevisiae deletion strains, locus YKR001C, strain vps1, stronger effect = lower value 0.996 | S. cerevisiae deletion strains, locus YKR026C, strain gcn3, stronger effect = lower value 0.977 | S. cerevisiae deletion strains, locus YKR091W, strain srl3, stronger effect = lower value 0.977 | S. cerevisiae deletion strains, locus YLL001W, strain dnm1, stronger effect = lower value 0.93 | S. cerevisiae deletion strains, locus YLL026W, stronger effect = lower value 0.984 | S. cerevisiae deletion strains, locus YLL041C, strain sdh2, stronger effect = lower value 0.97 | S. cerevisiae deletion strains, locus YLR027C, strain aat2, stronger effect = lower value 0.997 | S. cerevisiae deletion strains, locus YLR039C, strain RIC1, stronger effect = lower value 1 | S. cerevisiae deletion strains, locus YLR058C, strain SHM2, stronger effect = lower value 1.01 | S. cerevisiae deletion strains, locus YLR102C, strain apc9, stronger effect = lower value 0.998 | S. cerevisiae deletion strains, locus YLR221C, strain rsa3, stronger effect = lower value 0.962 | S. cerevisiae deletion strains, locus YLR258W, strain gsy2, stronger effect = lower value 0.972 | S. cerevisiae deletion strains, locus YLR262C, strain YPT6 (second series), stronger effect = lower value 0.966 | S. cerevisiae deletion strains, locus YLR262C, strain YPT6, stronger effect = lower value 1.01 | S. cerevisiae deletion strains, locus YLR268W, strain sec22, stronger effect = lower value 0.996 | S. cerevisiae deletion strains, locus YLR320W, strain mms22, stronger effect = lower value 0.988 | S. cerevisiae deletion strains, locus YLR330W, strain CHS5, stronger effect = lower value 1.01 | S. cerevisiae deletion strains, locus YLR342W, strain FKS1 (second series), stronger effect = lower value 1.01 | S. cerevisiae deletion strains, locus YLR342W, strain FKS1, stronger effect = lower value 0.942 | S. cerevisiae deletion strains, locus YLR357W, strain rsc2, stronger effect = lower value 0.976 | S. cerevisiae deletion strains, locus YLR370C, strain arc18, stronger effect = lower value 0.941 | S. cerevisiae deletion strains, locus YLR371W, strain rom2, stronger effect = lower value 1 | S. cerevisiae deletion strains, locus YLR384C, strain iki3, stronger effect = lower value 0.992 | S. cerevisiae deletion strains, locus YLR418C, strain cdc73, stronger effect = lower value 1.01 | S. cerevisiae deletion strains, locus YML016C, strain PPZ1, stronger effect = lower value 1 | S. cerevisiae deletion strains, locus YML032C, strain rad52, stronger effect = lower value 0.993 | S. cerevisiae deletion strains, locus YML120C, strain ndi1, stronger effect = lower value 0.994 | S. cerevisiae deletion strains, locus YML124C, strain tub3, stronger effect = lower value 0.995 | S. cerevisiae deletion strains, locus YMR058W, strain fet3, stronger effect = lower value 0.965 | S. cerevisiae deletion strains, locus YMR078C, strain ctf18, stronger effect = lower value 0.999 | S. cerevisiae deletion strains, locus YMR125W, strain sto1, stronger effect = lower value 0.976 | S. cerevisiae deletion strains, locus YMR129W, stronger effect = lower value 1.01 | S. cerevisiae deletion strains, locus YMR205C, strain PFK2, stronger effect = lower value 0.991 | S. cerevisiae deletion strains, locus YMR223W, strain ubp8, stronger effect = lower value 0.993 | S. cerevisiae deletion strains, locus YMR231W, strain pep5, stronger effect = lower value 0.984 | S. cerevisiae deletion strains, locus YMR263W, strain SAP30, stronger effect = lower value 1.02 | S. cerevisiae deletion strains, locus YMR307W, strain GAS1, stronger effect = lower value 1.02 | S. cerevisiae deletion strains, locus YNL067W, strain RPL9B, stronger effect = lower value 1.01 | S. cerevisiae deletion strains, locus YNL071W, strain lat1, stronger effect = lower value 0.961 | S. cerevisiae deletion strains, locus YNL128W, strain TEP1, stronger effect = lower value 1.01 | S. cerevisiae deletion strains, locus YNL153C, strain GIM3, stronger effect = lower value 1.01 | S. cerevisiae deletion strains, locus YNL175C, strain NOP13, stronger effect = lower value 1.02 | S. cerevisiae deletion strains, locus YNL197C, strain WHI3, stronger effect = lower value 1.01 | S. cerevisiae deletion strains, locus YNL209W, strain ssb2, stronger effect = lower value 0.985 | S. cerevisiae deletion strains, locus YNL224C, strain SQS1, stronger effect = lower value 1.02 | S. cerevisiae deletion strains, locus YNL233W, strain BNI4, stronger effect = lower value 0.999 | S. cerevisiae deletion strains, locus YNL248C, strain rpa49, stronger effect = lower value 0.974 | S. cerevisiae deletion strains, locus YNL250W, strain rad50, stronger effect = lower value 0.988 | S. cerevisiae deletion strains, locus YNL271C, strain bni1, stronger effect = lower value 0.989 | S. cerevisiae deletion strains, locus YNL298W, strain CLA4, stronger effect = lower value 1.01 | S. cerevisiae deletion strains, locus YNL307C, strain MCK1, stronger effect = lower value 0.996 | S. cerevisiae deletion strains, locus YNL322C, strain KRE1 (second series), stronger effect = lower value 0.968 | S. cerevisiae deletion strains, locus YNL322C, strain KRE1, stronger effect = lower value 1.01 | S. cerevisiae deletion strains, locus YNR049C, strain mso1, stronger effect = lower value 0.965 | S. cerevisiae deletion strains, locus YNR052C, strain pop2, stronger effect = lower value 1 | S. cerevisiae deletion strains, locus YOL006C, strain TOP1, stronger effect = lower value 1.06 | S. cerevisiae deletion strains, locus YOL012C, strain htz1 1 | S. cerevisiae deletion strains, locus YOL147C, strain pex11, stronger effect = lower value 1 | S. cerevisiae deletion strains, locus YOR001W, strain rrp6, stronger effect = lower value 0.97 | S. cerevisiae deletion strains, locus YOR061W, strain CKA2, stronger effect = lower value 1 | S. cerevisiae deletion strains, locus YOR069W, strain VPS5, stronger effect = lower value 1.01 | S. cerevisiae deletion strains, locus YOR070C, strain gyp1, stronger effect = lower value 1.02 | S. cerevisiae deletion strains, locus YOR080W, strain dia2, stronger effect = lower value 0.981 | S. cerevisiae deletion strains, locus YOR083W, strain WHI5 (second series), stronger effect = lower value 1.02 | S. cerevisiae deletion strains, locus YOR083W, strain WHI5, stronger effect = lower value 0.994 | S. cerevisiae deletion strains, locus YOR106W, strain vam3, stronger effect = lower value 0.972 | S. cerevisiae deletion strains, locus YOR136W, strain idh2, stronger effect = lower value 0.993 | S. cerevisiae deletion strains, locus YOR144C, strain elg1, stronger effect = lower value 0.992 | S. cerevisiae deletion strains, locus YOR184W, strain ser1, stronger effect = lower value 1 | S. cerevisiae deletion strains, locus YOR265W, strain rbl2, stronger effect = lower value 0.968 | S. cerevisiae deletion strains, locus YOR270C, strain vph1, stronger effect = lower value 0.995 | S. cerevisiae deletion strains, locus YOR290C, strain snf2, stronger effect = lower value 0.974 | S. cerevisiae deletion strains, locus YOR316C, strain cot1, stronger effect = lower value 1 | S. cerevisiae deletion strains, locus YPL051W, strain arl3, stronger effect = lower value 1 | S. cerevisiae deletion strains, locus YPL055C, strain LGE1, stronger effect = lower value 1.06 | S. cerevisiae deletion strains, locus YPL078C, strain atp4, stronger effect = lower value 0.963 | S. cerevisiae deletion strains, locus YPL106C, strain sse1, stronger effect = lower value 0.964 | S. cerevisiae deletion strains, locus YPL240C, strain hsp82, stronger effect = lower value 0.984 | S. cerevisiae deletion strains, locus YPL241C, strain CIN2, stronger effect = lower value 1.01 and 1 | S. cerevisiae deletion strains, locus YPR119W, strain clb2, stronger effect = lower value 0.988 | S. cerevisiae deletion strains, locus YPR141C, strain kar3, stronger effect = lower value 0.996 | S. cerevisiae deletion strains, locus YPR163C, strain tif3, stronger effect = lower value 1 | S. cerevisiae deletion strains, locus YPR167C, strain met16, stronger effect = lower value 0.996 | S. cerevisiae deletion strains, strain wtn01, stronger effect = lower value 0.983 | S. cerevisiae strains, strain wild type, stronger effect = lower value 1
